# Bioassay records as filed in PubChem.
# Most compounds without a hit are left out; they make up all but 4.2% or so of the library.
# SMARCA2 activ: activators of SMARCA2 function. 1% of 370,000 active. AID 652017. MG213 cells, MMTV-luciferase reporter, dexamethasone, overnight. activation, % at 9.1 µM; in the data active means activation above about 7.8%;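 further: 0% = vehicle wells and 100% = reference activator wells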
# ssDAF-12 act: activates DAF-12 receptor from parasite S. stercoralis. HEK293 ssDAF-12/GRIP1 lit1-tk-luc reporter, luminescence; % of 3 µM dafachronic acid response. activation, % at 6.8 µM. 1% of 370,000 active. AID 652126;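 active means activation above the mean over all tested compounds plus 3 SD, cut at about 0.9% in these data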;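 further: 0% = DMSO-only wells and 100% = 3 µM delta7-dafachronic acid wells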
# DAX1 StAR inh: DAX1 (NR0B1) inhibition, primary screen; inhibition, % at 6.8 µM; 1.1% of 370,000 active; HEK293T StAR-luciferase reporter, SF-1/DAX-1 repression relief;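 active means inhibition above the mean over all tested compounds plus 3 SD, cut at about 3.6% in these data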;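 further: 0% = DAX-1 cells with DMSO and 100% = cells lacking DAX-1 with DMSO; higher inhibition means more luminescence from relief of DAX-1 repression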
# hcDAF12 agonist: H. contortus DAF-12 activation, primary screen | HEK293 hcDAF-12 lit1-tk-luc reporter, luminescence; 0% DMSO, 100% Δ7-dafachronic acid | activation, % at 6.8 µM | 1.4% of 370,000 active | AID 652067;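 active means activation above the mean of all tested compounds plus 3 SD, cut at about 5.5% in these data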;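 further: 100% = response to 3 µM Δ7-dafachronic acid high control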
# hgDAF-12 ag: hgDAF-12 agonism, primary luciferase screen. HEK293 GAL4-hgDAF12 UAS-luciferase reporter, agonist luminescence; normalized to butyrate control. activation, % at 6.8 µM. 1.8% of 370,000 active. AID 687014;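 active means activation above a cutoff set at the mean of all screened compounds plus 3 SD, cut at about 10% in these data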;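 further: 0% = DMSO wells and 100% = sodium butyrate wells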
# LXR ag: counter-screen for hcDAF-12 agonists: agonists of human LXR-beta. shares compounds with hcDAF12 agonist. HEK293 Gal4-LXR tk-luc reporter, luminescence, 24 h; normalized: DMSO 0%, positive control 100%. activation, % at 6.8 µM. 3,400 tested, under 10 active. AID 743027;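 active means mean percent activation of the reporter above a cutoff set as the average over tested compounds plus their standard deviation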
# Target sequence (P55055 whole entry, looked up, the tested form may be a part): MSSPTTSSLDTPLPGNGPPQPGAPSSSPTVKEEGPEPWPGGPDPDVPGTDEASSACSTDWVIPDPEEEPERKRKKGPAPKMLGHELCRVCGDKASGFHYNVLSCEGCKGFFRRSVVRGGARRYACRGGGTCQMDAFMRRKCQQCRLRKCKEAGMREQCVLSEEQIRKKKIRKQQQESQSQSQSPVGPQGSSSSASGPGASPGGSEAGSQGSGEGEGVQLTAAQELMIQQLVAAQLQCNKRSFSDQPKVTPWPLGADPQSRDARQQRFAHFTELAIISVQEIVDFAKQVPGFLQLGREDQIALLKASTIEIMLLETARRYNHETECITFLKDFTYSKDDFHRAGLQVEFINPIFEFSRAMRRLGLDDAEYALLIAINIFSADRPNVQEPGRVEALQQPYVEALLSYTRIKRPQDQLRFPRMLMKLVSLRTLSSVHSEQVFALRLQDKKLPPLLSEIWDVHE
# hcDAF12 ag: confirmation of H. contortus DAF-12 agonists | shares compounds with hcDAF12 agonist | HEK293 hcDAF-12 lit1-tk-luc reporter, luminescence; % of Δ7-dafachronic acid response | activation, % at 6.8 µM | 61% of 3,400 active | AID 743032;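 active means mean activation across triplicate tests above the threshold derived from the earlier primary screen, cut at about 5.5% in these data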;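 further: 0% = DMSO only wells and 100% = 3 µM Δ7-dafachronic acid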
# hgDAF12 conf: hgDAF-12 agonism, confirmation assay | shares compounds with hgDAF-12 ag | activation, % at 6.8 µM | 80% of 3,300 active | HEK293 GAL4-hgDAF12 luciferase reporter, agonist mode; percent of butyrate response | AID 743050;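 active means mean activation over triplicate wells above the hit cutoff derived from the earlier primary screen, cut at about 11% in these data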;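 further: 0% = DMSO low control and 100% = 2 mM sodium butyrate high control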
# LXR ag 2: activates human LXR-beta, counter-screen for DAF-12 agonists; shares compounds with hgDAF-12 ag; HEK293 Gal4-LXR luciferase reporter, 24 h; activation, % at 6.8 µM; 3,300 tested, under 10 active; AID 743051;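 active means mean activation of the triplicate above a set limit carried over from the primary screen, none filed active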
# Active calls of the source: *; . = no result shown.
SMILES,SMARCA2 activ,ssDAF-12 act,DAX1 StAR inh,hcDAF12 agonist,hgDAF-12 ag,LXR ag,hcDAF12 ag,hgDAF12 conf,LXR ag 2
C=CCn1c(C)cc(C(=O)CN2NS(=O)(=O)c3ccccc3C2=O)c1C,4,1.8*,3,8.8*,15*,0,5.8*,5,0
CC(=O)C1=C(C)NC(=S)NC1c1ccc(F)cc1 (stereo unspecified),0,0,1,0,0,.,.,.,.
CCCCCCNc1nc(NCc2ccco2)nc(OCC)n1,-3,-1,0,-2,0,.,.,.,.
CN1CCC(N2CCN(C3CN(Cc4cn(Cc5ccc(C(F)(F)F)cc5)nn4)S(=O)(=O)C3)CC2)CC1 (stereo unspecified),-3,-1,0,1,2,.,.,.,.
Cc1cccc2nc(-c3ccccc3)c(-c3ccc(CN4CCC(n5cc(-c6ccccc6)[nH]c5=O)CC4)cc3)nc12,2,-1,-1,-2,-4,.,.,.,.
CCn1c2ccccc2c2cc(NC(C)=O)ccc21,7,-2,-1,-1,0,.,.,.,.
Oc1ccc(C=NNc2nc3ccccc3s2)c(O)c1,0,1.8*,2,9.6*,13*,2,5,11*,1
O=C(O)c1cccc(COc2ccc3c(c2)CCC3)c1,1,2.8*,3.6*,10*,14*,2,12*,23*,1
Cc1sc2ccccc2c1CNC[C@H]1O[C@@H](n2ccc(N)nc2=O)[C@H](O)[C@@H]1O,0,0,1,0,0,.,.,.,.
O=C1c2ccccc2-c2nc3ccccc3cc21,4,1.0*,2,7.9*,15*,1,9.9*,17*,1
NC(=O)c1ccccc1NC(=O)c1ccc2ccccc2c1,5,3.1*,3,11*,23*,2,9.2*,22*,1
O=[N+]([O-])c1ccc(/C=C/c2ccc3ccccc3n2)cc1,6,1.0*,3.8*,11*,24*,2,9.7*,13*,1
COC(=O)[C@]12CCCCC=C1N(Cc1ccc(OC)cc1)C(=O)[C@@H]2CC(=O)NCC1CCCCC1,-4,-1,0,-5,-1,.,.,.,.
CCOC(=O)c1c(N)sc(C(=O)Nc2ccccc2)c1C,4,0,3,10*,28*,2,8.9*,22*,1
COC(=O)[C@]12C[C@H](CC(=O)NCc3cccc(C(F)(F)F)c3)C(=O)N(CCc3ccc(OC)c(OC)c3)C1=C[C@H](C1CCCC1)O[C@@H]2C,-3,-1,-2,-2,-1,.,.,.,.
COC(=O)C[C@@H]1CC[C@@H]2[C@@H](COc3ccc(NC(=O)Nc4ccccc4)cc3C(=O)N2C)O1,-1,-1,-1,-1,-4,.,.,.,.
CC(=C/c1ccccc1)/C=N/NC(=O)c1cccs1,2,-1,2,7.8*,19*,2,8.2*,15*,1
O=c1[nH]c(CSc2ccccn2)nc2c1cnn2-c1ccccc1,2,-2,0,-1,7,.,.,.,.
CCCCCCCCN1C(=O)[C@@H](CC(=O)NCc2cccc(C(F)(F)F)c2)C[C@@]2(C(=O)OC)C1=C[C@H](C(C)(C)C)O[C@@H]2C,-1,-1,0,2,1,.,.,.,.
Cc1csc2ncc(C(=O)NCCc3ccccc3)c(=O)n12,1,1.9*,3,8.7*,14*,0,6.3*,9,0
O=C(Nc1ccc2c(c1)OCO2)c1ccc(Br)s1,6,1.6*,4.3*,13*,25*,2,15*,22*,1
CCOC(=O)[C@]12CCCC3=C1N(CCC3)C(=O)[C@@H](CC(=O)NCc1ccccc1)C2,0,-1,-1,-1,2,.,.,.,.
O=C(CCc1nnc(CCCc2ccccc2)o1)NC(C1CC1)C1CC1,6,1,2,7.3*,16*,1,4,15*,1
Cc1ccc(NNC2CC(=O)N(c3cccc(Cl)c3)C2=O)cc1 (stereo unspecified),2,-1,0,0,7,.,.,.,.
O=C(Nc1ccc2[nH]c(=S)sc2c1)Nc1ccccc1F,3,1.7*,2,7.4*,15*,2,8.0*,20*,1
SMILES,SMARCA2 activ,ssDAF-12 act,DAX1 StAR inh,hcDAF12 agonist,hgDAF-12 ag,LXR ag,hcDAF12 ag,hgDAF12 conf,LXR ag 2
O=C(N/N=C/c1cccs1)c1ccc2ccccc2c1,1,-1,2,1,9,.,.,.,.
CCOc1ccc(S(=O)(=O)/N=C(/Nc2ccc(OC)cc2)c2ccccc2)cc1,-1,-1,-1,0,2,.,.,.,.
CCC(c1nc2ccccc2[nH]1)n1c(=O)c(-c2cccnc2)nc2ccccc21 (stereo unspecified),-6,-1,-1,-3,-5,.,.,.,.
CCn1c(SCC(=O)NCCc2ccc(OC)c(OC)c2)nc2c([nH]c3ccccc32)c1=O,-3,1,0,4,3,.,.,.,.
COc1ccc2cc(C(N)=O)c(=Nc3ccccc3)oc2c1,6,0,4.3*,14*,14*,1,2,13*,1
O=C(N/N=C/c1cc(Br)cs1)c1ccc2c(c1)OCCO2,5,-1,0,6.6*,15*,1,2,24*,1
O=C(Nc1cc2c(cc1Br)OCCCO2)c1cccnc1,4,-1,2,1,2,.,.,.,.
Cc1ccc(NC(=O)C(=O)c2c[nH]c3ccccc23)cc1,3,1,2,7.2*,20*,2,5,22*,1
COc1cc(/C=C2/SC(=S)N(Cc3ccccc3)C2=O)ccc1OCC(=O)O,-1,-1,1,-1,1,.,.,.,.
CC(C)COc1ccc(-c2cc(C(=O)NN)[nH]n2)cc1,2,2.2*,4.0*,13*,20*,0,3,6,0
Cc1ccc(C(=O)CSc2nc(C)cc(C)c2C(N)=O)cc1,2,-1,0,0,0,.,.,.,.
COc1ccc(-c2nc3c4ccccc4ccn3c2Cc2cccc(F)c2)cc1OC,6,1.0*,-1,6.7*,16*,1,7.4*,14*,0
Cc1cccc(C)c1NC(=O)Cn1nnc(-c2ccncc2)n1,-2,-2,0,-2,1,.,.,.,.
Cc1ccc2nc(-c3ccc(NC(=O)CCS(=O)(=O)c4ccccc4)cc3)sc2c1,1,1.5*,1,8.9*,18*,1,7.6*,13*,1
Clc1ccc(-c2cn3cc(Cl)ccc3n2)cc1,6,3.2*,3,20*,14*,2,18*,22*,1
Cc1nn(-c2ccccc2)c(Cl)c1/C=N/NC(=O)c1ccc(CNc2ccccc2)o1,0,-2,0,1,2,.,.,.,.
